Some test systems named below: SK-MEL-2 melanoma; EKVX NSCLC; SN12C renal; UO-31 renal; TK-10 renal; ACHN renal; CAKI-1 renal; A498 renal; CCRF-CEM leukemia; MOLT-4 leukemia; SR leukemia; RPMI-8226 leukemia; OVCAR-8 ovarian; OVCAR-5 ovarian; OVCAR-4 ovarian; SK-OV-3 ovarian; IGROV1 ovarian; OVCAR-3 ovarian; HS 578T breast; NCI/ADR-RES ovarian.
What all share (assay): NCI-60 one-dose screen, 48 h (100 = growth as untreated, 0 = no growth, -100 = all killed)
Holding throughout (settings): 10 µM unless noted

Experimental findings from PubChem BioAssay (NCI) are described below.

SMILES strings stand for the structures. This is part of a sample that, as a whole, favours compounds with a hit. Of some 83,000 tested, about 20% had one in any assay.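 Single-concentration screen, 48 h exposure, 96-well plates. Endpoint: percent growth. Below 10 = active.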 Unmarked numbers belong to inactive results. Active and inactive are the calls of the source.

Take `CCCCCCCCCCCCCCCCCC(=O)OCCCCCCCCCCCCC`: the growth is 112% in the test with SK-MEL-2 melanoma; 106% in the test on EKVX NSCLC; 111% with SN12C renal; 95% in the test with UO-31 renal; 122% with TK-10 renal; 104% in the test with ACHN renal. In addition, the growth in the test with CAKI-1 renal is 103%; in the test on A498 renal, 105%; in the test with CCRF-CEM leukemia, 73%; in the test with MOLT-4 leukemia, 113%; in the test on SR leukemia, 116%; in the test on RPMI-8226 leukemia it was 95%. Moreover, the growth in the test on OVCAR-8 ovarian was 109%; in the test with OVCAR-5 ovarian, 113%; with OVCAR-4 ovarian, 113%; in the test with SK-OV-3 ovarian, 114%; in the test with IGROV1 ovarian it was 106%; in the test with OVCAR-3 ovarian it was 114%. Further, the growth in the test on HS 578T breast was 122%.
With `ClC1(Cl)C2CCCCCCC21` (centres undefined), the growth in the test on SK-MEL-2 melanoma is 93%; in the test on EKVX NSCLC, 107%; in the test on SN12C renal, 108%; with UO-31 renal it was 93.4%; with TK-10 renal, 92.1%; with ACHN renal, 110%. The growth in the test with CAKI-1 renal is 98.3%; in the test on A498 renal it was 79.3%; in the test with CCRF-CEM leukemia, 109%; with MOLT-4 leukemia, 109%; with SR leukemia, 108%; with RPMI-8226 leukemia it was 106%. Besides, the growth with OVCAR-8 ovarian is 123%; in the test with OVCAR-5 ovarian, 116%; in the test with OVCAR-4 ovarian, 109%; in the test with SK-OV-3 ovarian it was 118%; in the test with IGROV1 ovarian it was 107%; in the test on OVCAR-3 ovarian it was 120%. Also, the growth in the test with HS 578T breast was 91.8%.
Turning to `COc1cc(CN(CCC(O)N2CCCC2=O)Cc2ccc3c(c2)OCO3)cc(OC)c1OC` (centres undefined), the growth was 94.5% in the test with SK-MEL-2 melanoma; 107% with EKVX NSCLC; 105% in the test on SN12C renal; 78.1% in the test on UO-31 renal; 112% in the test with TK-10 renal; 100% with ACHN renal. For the same molecule, the growth was 97.1% in the test with CAKI-1 renal; 118% with A498 renal; 98.3% in the test with CCRF-CEM leukemia; 85.2% in the test with MOLT-4 leukemia; 86.3% in the test with SR leukemia; 98.7% in the test on RPMI-8226 leukemia. The growth with OVCAR-8 ovarian is 100%; in the test on OVCAR-5 ovarian it was 98.5%; with OVCAR-4 ovarian, 108%; in the test with SK-OV-3 ovarian, 102%; in the test on IGROV1 ovarian it was 95%; in the test with OVCAR-3 ovarian, 105%. The growth in the test on HS 578T breast was 103%.
`COc1cc(OC)c(Cl)cc1N`: the growth in the test on SK-MEL-2 melanoma is 116%; in the test with EKVX NSCLC, 118%; in the test on SN12C renal it was 93.1%; in the test on UO-31 renal, 91.3%; in the test with TK-10 renal, 105%; in the test on ACHN renal it was 101%. Further, the growth in the test with CAKI-1 renal is 91.6%; in the test on A498 renal, 90.9%; in the test on CCRF-CEM leukemia, 97.3%; with MOLT-4 leukemia, 108%; in the test with SR leukemia it was 109%; with RPMI-8226 leukemia, 104%. The growth in the test on OVCAR-8 ovarian is 104%; in the test on OVCAR-5 ovarian it was 111%; with OVCAR-4 ovarian it was 109%; in the test with SK-OV-3 ovarian, 100%; in the test with IGROV1 ovarian, 114%; in the test with OVCAR-3 ovarian, 103%. The growth is 77.9% in the test with HS 578T breast and 109% in the test on NCI/ADR-RES ovarian.
With `CC(CN1CCN(CC(C)Nc2ccnc3cc(Cl)ccc23)CC1)Nc1ccnc2cc(Cl)ccc12` (centres undefined), the growth with SK-MEL-2 melanoma was -37.9% (active); in the test on EKVX NSCLC, 67.3%; in the test on SN12C renal, 57.7%; with UO-31 renal, -49.5% (active); in the test on TK-10 renal it was -48% (active); in the test on ACHN renal it was 19.1%. The growth is 11.2% with CAKI-1 renal; 84.7% in the test on A498 renal; 5.14% (active) in the test with CCRF-CEM leukemia; 4.88% (active) with MOLT-4 leukemia; -44.1% (active) in the test on SR leukemia; -32.2% (active) in the test on RPMI-8226 leukemia. Further, the growth is 6.74% (active) in the test on OVCAR-8 ovarian; 57.2% in the test with OVCAR-5 ovarian; 3.26% (active) in the test on OVCAR-4 ovarian; 97.2% in the test with SK-OV-3 ovarian; 28.2% in the test with IGROV1 ovarian; -7.9% (active) with OVCAR-3 ovarian. In addition, the growth in the test with HS 578T breast is 9.67% (active).
`CC(C)(C)OC(=O)N1CCCN(CCNc2nccc(-c3c(-c4cccc(O)c4)nc4sccn34)n2)S1(=O)=O`: the growth in the test with SK-MEL-2 melanoma is 103%; with EKVX NSCLC, 112%; in the test on SN12C renal it was 82.7%; in the test on UO-31 renal, 74.5%; in the test with TK-10 renal, 121%; in the test with ACHN renal, 66.6%. For the same molecule, the growth in the test on CAKI-1 renal was 49.4%; with A498 renal, 127%; in the test with CCRF-CEM leukemia it was 75.8%; with MOLT-4 leukemia, 90.8%; in the test with SR leukemia it was 77.3%; with RPMI-8226 leukemia it was 96.8%. Also, the growth was 96.8% in the test on OVCAR-8 ovarian; 114% with OVCAR-5 ovarian; 108% in the test on OVCAR-4 ovarian; 69.5% in the test with SK-OV-3 ovarian; 79.5% in the test with IGROV1 ovarian; 119% with OVCAR-3 ovarian. The growth with HS 578T breast was 109%.
Consider `CC1=CC(=O)OC1C/C=C(\C)CCC1[C@@]2(C)CCC[C@@](C)(C(=O)O)C2CC[C@@]1(C)O` (some centres undefined), for which the growth in the test on SK-MEL-2 melanoma was 16.5%; with EKVX NSCLC, 38.8%; with SN12C renal it was 41%; in the test on UO-31 renal it was 32.2%; in the test on TK-10 renal, 53.6%; with ACHN renal, 26.1%. For the same molecule, the growth is 32.9% with CAKI-1 renal; 52.7% in the test with A498 renal; 70.2% in the test with CCRF-CEM leukemia; 114% with MOLT-4 leukemia; 33.2% in the test with SR leukemia; 24.3% with RPMI-8226 leukemia. Further, the growth in the test on OVCAR-8 ovarian was 42.8%; with OVCAR-5 ovarian, 111%; in the test with OVCAR-4 ovarian, 75.5%; with SK-OV-3 ovarian it was 98.1%; in the test with IGROV1 ovarian, 107%; in the test with OVCAR-3 ovarian it was 56%. The growth with HS 578T breast is 38.5%; in the test on NCI/ADR-RES ovarian, 91.8%.
Take `CNC(=O)c1c(NC(=O)c2cccc(C(F)(F)F)c2)sc2c1CCC(=O)C2`: the growth with SK-MEL-2 melanoma was -16.5% (active); with EKVX NSCLC, 4.31% (active); in the test on SN12C renal, 3.13% (active); in the test with UO-31 renal, -94.3% (active); with TK-10 renal, 32.1%; with ACHN renal, -66.9% (active). The growth in the test with CAKI-1 renal is -22.5% (active); in the test on A498 renal, -5.84% (active); in the test on CCRF-CEM leukemia it was -0.844% (active); in the test on MOLT-4 leukemia, -7.92% (active); in the test on SR leukemia, 1.53% (active); with RPMI-8226 leukemia, -33% (active). Moreover, the growth in the test with OVCAR-8 ovarian was 8.86% (active); in the test on OVCAR-5 ovarian, -22.2% (active); in the test on OVCAR-4 ovarian, -81.5% (active); in the test on SK-OV-3 ovarian, -5.12% (active); with IGROV1 ovarian, -24.8% (active); in the test on OVCAR-3 ovarian, 3.37% (active). Moreover, in the test on HS 578T breast, the growth is 17.7%.
